Screens (PubChem)
A selection: hits, their analogues and other compounds. The true share with any hit is near 5.7%.
Giardia killer: Small Molecules that selectively kill Giardia lamblia: qHTS | Giardia lamblia trophozoite viability | activity change, % at 7.66 µM, hits read low | hit rate 0.15% among 340,000; in the data active means activity change below about -80%; inconclusive means between about -30% and that limit;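 further: parasites exposed to compound for two days anaerobically before the ATP read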
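Luminescence from cellular ATP indicates surviving trophozoites (100 cells/well) following 48 hrs anaerobic compound treatment at 37 deg C; signal develops 15-30 min at room temperature.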
KB-3-1 cytotox: qHTS assay for MDR1-selective chemotherapeutics: Primary screen using the parental adenocarcinoma cell KB-3-1. AID 1347075, 2019. hit rate 1.4% among 400,000. Potency, µM (series often up to 46.1 µM), usual class: cytotoxic. KB-3-1 viability, CellTiter-Glo ATP luminescence, 72 h; further: potency means the concentration at half of the fitted maximal effect; nearly all actives have a fitted effect of over 60% in size
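Parental KB-3-1 viability, qHTS format: 72 h compound exposure, 37 °C; CellTiter-Glo; media-only wells and DMSO plates as controls; concentration-effect fits on corrected data.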
PI4K2A inh: qHTS for small molecular inhibitors of PI4K2A | Phosphatidylinositol 4-kinase type 2-alpha (Homo sapiens), Q9BTU6 | purified PI4K2A, ADP-Glo luminescence, 1 h; active compounds read low | activity change, negative = inhibition, % at 76.9 µM | hit rate 0.13% among 420,000; in the data active means activity change below about -50%; inconclusive means mostly about -30% to -49%;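 further: -100% = wells without enzyme as full effect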
Target sequence (Q9BTU6 whole entry, looked up): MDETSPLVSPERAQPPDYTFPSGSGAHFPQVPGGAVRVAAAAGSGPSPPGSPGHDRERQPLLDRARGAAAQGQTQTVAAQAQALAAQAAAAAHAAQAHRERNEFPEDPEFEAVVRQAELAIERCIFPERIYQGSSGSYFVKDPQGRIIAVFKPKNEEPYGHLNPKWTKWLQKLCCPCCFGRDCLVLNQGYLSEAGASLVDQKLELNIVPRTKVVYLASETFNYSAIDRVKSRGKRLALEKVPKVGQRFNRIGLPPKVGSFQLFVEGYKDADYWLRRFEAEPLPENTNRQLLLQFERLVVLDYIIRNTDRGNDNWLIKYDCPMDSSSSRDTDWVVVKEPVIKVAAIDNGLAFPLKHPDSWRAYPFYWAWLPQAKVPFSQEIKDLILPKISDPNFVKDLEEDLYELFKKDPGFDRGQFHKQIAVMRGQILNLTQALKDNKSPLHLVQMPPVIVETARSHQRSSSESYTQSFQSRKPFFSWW
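PI4K2A activity was measured by ADP-Glo luminescence: enzyme (4 ug/mL stock) and phosphatidylinositol (1.2 mM stock) in Tris pH 7.5/MgCl2/EGTA/Triton X-100 buffer were reacted with ATP (300 microM stock) for one hour at ambient temperature.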
A549 tox: Nrf2 qHTS screen for inhibitors: counterscreen for cytotoxicity; A549 ARE-Fluc cells, CellTiter-Fluor viability, 18-24 h; Potency, µM (top dose mostly 46 µM), for inactives: at the highest dose activity change, negative = cytotoxicity, most hits filed as inhibitors; hit rate 0.16% among 390,000; AID 504648, 2011; further: potency means the concentration at half of the fitted maximal effect
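A549 ARE-Fluc cells in 5% FBS OPTI-MEM, 5000 cells/well, rested 2 h then exposed to compounds in concentration-response for 18-24 h at 37 °C. Viability by CellTiter-Fluor fluorescence (Ex 405/Em 525) after 30 min; luciferase luminescence (BugLite, 15 min, RT) read afterwards.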
Nrf2 inh: Nrf2 qHTS screen for inhibitors. Potency, µM (top dose mostly 46 µM), inactives show at the highest dose activity change, negative = inhibition, actives largely listed as inhibitors. A549 ARE-Fluc reporter, luciferase luminescence, 18-24 h. hit rate 2.1% among 360,000; further: potency means the concentration at half of the fitted maximal effect; nearly all actives have a fitted effect of over 60% in size
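A549 ARE_Fluc cells (5000/well, 5% FBS OPTI-MEM) pre-incubated 2 h, then treated with compounds 18-24 h at 37C/5% CO2 in concentration-response. CellTiter-Fluor viability read first; BugLite luciferase luminescence after 15 min at room temperature gives Nrf2 activity.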
KB-V1 cytotox: qHTS assay for MDR1-selective chemotherapeutics: Primary screen using the drug-selected MDR subline cells KB-V1 | KB-V1 MDR cells viability, CellTiter-Glo, 72 h | Potency, µM (series often up to 46.1 µM), hits mostly cytotoxic | hit rate 3.4% among 400,000 | AID 1347076, 2019; further: potency means the concentration at half of the fitted maximal effect; nearly all actives have a fitted effect of over 60% in size
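Cytotoxicity via CellTiter-Glo luminescence after 72 h compound exposure at 37 degrees C. Cells: drug-selected KB-V1 line, DMEM phenol-red free plus 10% FBS. Compounds tested at multiple concentrations; normalized data fitted to concentration-effect curves.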
* hit, by the source's call; i = inactive; ? = inconclusive; nt = not tested or not shown; ! = repeats disagree. Unless noted, the call rests on the fitted dose curve; in most records, active means well fitted curve in the direction sought with a large enough effect; inconclusive means small, poorly fitted or top-dose-only effect, or another doubt; inactive means no such curve, though single readings can be large; an effect the other way counts as inactive or inconclusive. Unless noted, on the % scale 0 is the no-effect control and ±100 the full control effect.

SMILES	Giardia killer	KB-3-1 cytotox	PI4K2A inh	A549 tox	Nrf2 inh	KB-V1 cytotox
COc1ccc(OCc2cc(C3Nc4ccccc4C(=O)N3Cc3ccccc3)ccc2OC)cc1 (stereo not given)	nt	nt	nt	-5%	-25%	nt
NCCC(=O)Nc1cccc(-c2nn3c(=O)cc(N4CCNCC4)nc3s2)c1	nt	nt	nt	3%	-6%	nt
COCCCNc1nc(NCc2ccccc2OC)c2cnn(C)c2n1	nt	i	-1	9%	nt	i
CN(CC(=O)O)c1ccc(/C=C/c2ccnc3ccccc23)cc1	nt	i	nt	nt	nt	?
COC(=O)[C@]1(C#N)CC(=O)N(Cc2ccc(Cl)cc2)[C@@H]1c1ccc(OC)cc1	nt	nt	6	nt	nt	nt
COc1ccc(OC)c(NC(=O)CSc2nnc(Cc3cccn3C)n2CCc2ccccc2)c1	6	i	4	?	?	7.3µM*
CC(=O)Nc1ccc(S(=O)(=O)NCC2CCC(C(=O)NCc3ccccc3Cl)CC2)cc1 (stereo not given)	nt	i	-1	8%	nt	i
Cc1cc(C)cc(N(CC(=O)NC2CCCCC2)C(=O)CCCC(=O)Nc2ccccn2)c1	-4	i	2	?	21µM*	i
CC(NC(=O)COc1ccccc1)C(=O)N1CCN(c2ccc(F)cc2)CC1 (stereo not given)	9	i	-4	1%	5%	18µM*
Cc1nnc(-c2cccc(Br)c2)c2cn(-c3ccc(Br)cc3)nc12	7	?	1	-19%	15µM*	?
Cc1ccc(NC(=O)Nc2nnc(SCC(=O)N(C(C)C)C(C)C)s2)cc1	nt	nt	-1	-3%	nt	nt
CN(C)c1cc[n+](CC(=O)Nc2cc(C(F)(F)F)ccc2Cl)cc1	34	i	1	10%	-24%	i
O=C(N/N=C\c1ccc([N+](=O)[O-])s1)c1cncc(Br)c1	?	5.8µM*	-4	23µM*	16µM*	i
O=C(Nc1cc(C(F)(F)F)ccc1Cl)[C@H](O)CCc1ccccc1	nt	nt	nt	?	26µM*	nt
C=CCn1c(SCC(=O)NCc2ccco2)nnc1-c1ccc2ccccc2n1	4	i	-2	-2%	-25%	7.3µM*
Cc1cc(C)n2c(Nc3ccccc3)c(-c3ccc(C)o3)nc2n1	21	nt	nt	-5%	?	nt
Cc1noc(NC(=O)c2c(-c3c(Cl)cccc3Cl)noc2C)c1[N+](=O)[O-]	6	i	5	-13%	15µM*	i
Cc1ccc(O)c(NC(=O)c2ccc3c(c2)C(=O)N(CC(C)C)C3=O)c1	?	i	-5	2%	18%	i
CC(C)C(=O)NC(c1cccs1)c1cc([N+](=O)[O-])c2cccnc2c1O (stereo not given)	6	?	-8	?	21µM*	?
COc1ccc(OCCNC(=O)c2cccc(Oc3ccc(C(F)(F)F)cc3[N+](=O)[O-])c2)cc1	20	?	4	-1%	?	2.9µM*
O=C1CN=C(Nc2cccc(C(F)(F)F)c2)N1C1CCCC1	8	i	2	-27%	15µM*	i
CCC(=O)NC(c1ccc(Br)o1)c1cc(Cl)c2cccnc2c1O (stereo not given)	nt	nt	nt	-15%	?	nt
COc1ccc(Cl)cc1NC(=O)NCC1CCN(Cc2cc(C)ccc2C)CC1	-9	?	-2	?	?	23µM*
O=C(c1cc(-c2ccc(Br)cc2)n[nH]1)N1CCN(S(=O)(=O)c2ccc(Br)s2)CC1	nt	i	-3	8%	-29%	i
COC(=O)c1ccc(OCC2c3cc(OC)c(OC)cc3CCN2C(=O)c2ccc(OC)cc2)cc1 (stereo not given)	nt	i	-2	-15%	nt	i
SMILES	Giardia killer	KB-3-1 cytotox	PI4K2A inh	A549 tox	Nrf2 inh	KB-V1 cytotox
O=C(c1cn(-c2ccccc2)nc1-c1cccs1)N1CCN(c2ccccc2)CC1	-7	8.2µM*	0	-12%	?	?
Cc1c(C(=O)N2CCc3ccccc3C2)oc2ccc(S(=O)(=O)N3CCCCCC3)cc12	3	?	-3	-4%	15µM*	?
CCCCCCN1C[C@H](n2cc(COC(=O)c3ccccc3)nn2)[C@@H](O)C[C@@H]1c1ccc(Cl)cc1	nt	?	-3	nt	nt	21µM*
C[C@@H]1COc2cc(F)ccc2S(=O)(=O)N1C	nt	nt	0	nt	nt	nt
Cc1nc(NC(=O)C(C)(C)C)sc1-c1nc(N)sc1-n1cc(-c2ccccc2)nn1	nt	i	-8	nt	nt	i
O=S(=O)(c1ccccc1F)n1c(CN2CCOCC2)nc2ccccc21	nt	nt	-1	nt	nt	nt
CCN(CC)C(=O)c1sc2nc(N3CCOCC3)c3c(c2c1N)CCCC3	-5	i	-2	-5%	?	4.6µM*
CCc1ccc(-c2cc(C)no2)cc1S(=O)(=O)N1CCOc2ccc(C)cc21	-5	i	-6	2%	13µM*	?
Cc1ccc(/C=N/N(C)S(=O)(=O)c2ccc(C)cc2)cc1	8	?	3	-1%	26µM*	i
O=C(CSc1nc(-c2ccccc2)ns1)N1CCOCC1	-14	i	-4	-1%	?	i
COc1ccc(C2C=C(C34CC5CC(CC(C5)C3)C4)NC(=S)N2)cc1OC (stereo not given)	-1	i	2	-8%	?	18µM*
C[C@H](CO)N1C[C@H](C)[C@@H](CN(C)S(=O)(=O)c2ccc(F)cc2)Oc2c(NC(=O)Nc3ccc(C(F)(F)F)cc3)cccc2C1=O	14	?	0	-15%	18µM*	i
COc1ccc(-c2csc(NC(=S)NC(=O)/C=C/c3ccco3)n2)cc1OC	-23	7.3µM*	-1	?	?	6.5µM*
Cc1cc2c(s1)c1cnn(Cc3cccc(C(F)(F)F)c3)c(=O)c1n2C	nt	nt	nt	2%	4%	nt
CSc1cccc(Nc2cc(C(=O)NCCCN(Cc3ccccc3)C(C)C)c3ccccc3n2)c1	nt	i	6	?	nt	16µM*
Nc1[nH]c(=O)nc2c1ncn2C1OC(CO)C(O)C1O (stereo not given)	-12	i	nt	2%	10%	i
CCOC(=O)c1cnc2c(ccc3ccccc32)c1Nc1ccc(Cl)cc1	nt	i	3	1%	11%	i
C[C@H]1COc2cccc(F)c2S(=O)(=O)N1C	nt	nt	4	nt	nt	nt
Cc1[nH]c2ccccc2c1C(=O)CSc1nc2ccccc2[nH]1	9	i	-4	10%	15%	21µM*
CCOC(=O)CNC(=O)C12CC3CC(CC(C3)C1)C2	-18	i	5	-9%	-5%	i
